Screen size: about 78,000 compounds; about 1,800 (2.3%) were called active. About 27% were inconclusive and are not listed. Cut-off read from the data, not from the text of the source: active = inhibition above about 30%; inconclusive = mostly about 10% to 28%; inactive = weaker than that. What follows is part of a selection rich in actives, with near analogues and random picks from the rest.

What is called inhibition is the relative decrease from the control value, in per cent.

For this test, the target named is Interleukin-1 receptor-like 1 (Homo sapiens) (UniProt Q01638). The experiment in a line: blocks human ST2 binding to IL-33, primary screen, biochemical, AlphaLISA (AID 1259354). As to conditions: AlphaLISA ST2-Fc/biotin-IL-33 interaction, 1 h; at 17 µM, active compounds read high. A general note: Alpha assays give light when donor and acceptor beads are brought close together.
Interleukin-1 receptor-like 1 (Homo sapiens), sequence (Q01638 whole entry, looked up): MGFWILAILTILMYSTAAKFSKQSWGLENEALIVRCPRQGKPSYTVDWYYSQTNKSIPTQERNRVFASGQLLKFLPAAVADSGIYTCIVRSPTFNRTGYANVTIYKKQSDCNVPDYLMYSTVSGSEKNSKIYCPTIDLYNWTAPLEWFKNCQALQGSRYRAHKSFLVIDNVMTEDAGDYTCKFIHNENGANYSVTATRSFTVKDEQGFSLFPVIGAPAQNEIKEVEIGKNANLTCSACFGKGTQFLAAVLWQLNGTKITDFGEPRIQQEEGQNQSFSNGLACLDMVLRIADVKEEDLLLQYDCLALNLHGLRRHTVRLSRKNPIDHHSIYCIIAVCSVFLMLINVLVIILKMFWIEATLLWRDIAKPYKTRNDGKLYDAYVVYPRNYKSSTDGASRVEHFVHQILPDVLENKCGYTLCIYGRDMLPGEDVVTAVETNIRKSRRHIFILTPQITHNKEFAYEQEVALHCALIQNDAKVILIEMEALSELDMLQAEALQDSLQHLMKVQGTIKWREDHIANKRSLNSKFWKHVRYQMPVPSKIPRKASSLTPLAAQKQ
`CCN(CC)CCNc1ccc([N+](=O)[O-])c2cccnc12`: the inhibition result is “inactive”.
Turning to `CCN(CC)c1ccc([N+](=O)[O-])c2cccnc12`, the inhibition was 56% (active).
Then `CCOC(=O)C1C2NC(=O)N(c3cccc(C)c3)C1(C)Oc1c(OC)cccc12` (stereo not given), with “inactive”; and `C/C=C(\C)CN1CCC2(CCNCC2)C1`, with “inactive”; and `COc1cc(CN2CCN(Cc3ccccc3)CC2)cc(I)c1O`, with “inactive”.

These data come from PubChem BioAssay AID1259354 (Paczesny and Yang Labs, IUPUI and University of Michigan, 2018).
